# Assay outcomes as filed in PubChem BioAssay.
# Only some compounds are listed: those with a hit (about 9.4% of all), similar ones and a draw of the others.
# ELG1 genotoxic = qHTS screen for small molecules that induce genotoxicity in human embryonic kidney (HEK293T) cells expressing luciferase-tagged ELG1. Potency, µM (series often up to 46 µM), inactives show at the highest dose activity change, positive = activation, actives largely listed as activators. 1.3% of 330,000 active. HEK293T ELG1-luciferase reporter, luminescence, 16 h; further: % of control where 0% means no effect; nearly all actives have a fitted effect of over 60% in size
#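 Cells (2,000/well) expressing the ELG1-luciferase fusion are dosed by pin tool and kept 16 hr at 37 °C, 5% CO2. Signal comes from ONE-Glo luciferase reagent after 30 min at room temperature.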
# Rab9 prom act = qHTS Assay for Rab9 Promoter Activators; Huh7 Rab9 promoter-luciferase reporter, luminescence, 24 h; Potency, µM (titrated, usually from 9.22 µM), without a hit: at the highest dose activation, negative = inhibition, most hits filed as activators; 2.8% of 320,000 active; further: % of control where 0% means no effect; nearly all actives have a fitted effect of over 60% in size
#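 Luminescence from Amplite-detected luciferase (10 minutes, ambient) reports Rab9 promoter activation. Before that, stable Rab9-luciferase Huh7 cells (1500/well, reduced-serum OP-MEM I plus 10% FBS) were exposed to compound for 24 hours at 37C.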
# FLuc modulator = qHTS profiling assay for firefly luciferase inhibitor/activator using purifed enzyme and Km concentrations of substrates (counterscreen for miR-21 project); Potency, µM (doses to about 57.5 µM), inactives show at the top dose activity change, negative = inhibition, actives largely listed as inhibitors; purified FLuc, Km substrates, luminescence inhibition; AID 588342, 2011; Luciferin 4-monooxygenase (Photinus pyralis), P08659; 6.9% of 360,000 active;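 further: plate controls were vehicle for no effect and reference inhibitor for full effect; nearly all actives have a fitted effect of over 55% in size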
# Target sequence (P08659 whole entry, looked up): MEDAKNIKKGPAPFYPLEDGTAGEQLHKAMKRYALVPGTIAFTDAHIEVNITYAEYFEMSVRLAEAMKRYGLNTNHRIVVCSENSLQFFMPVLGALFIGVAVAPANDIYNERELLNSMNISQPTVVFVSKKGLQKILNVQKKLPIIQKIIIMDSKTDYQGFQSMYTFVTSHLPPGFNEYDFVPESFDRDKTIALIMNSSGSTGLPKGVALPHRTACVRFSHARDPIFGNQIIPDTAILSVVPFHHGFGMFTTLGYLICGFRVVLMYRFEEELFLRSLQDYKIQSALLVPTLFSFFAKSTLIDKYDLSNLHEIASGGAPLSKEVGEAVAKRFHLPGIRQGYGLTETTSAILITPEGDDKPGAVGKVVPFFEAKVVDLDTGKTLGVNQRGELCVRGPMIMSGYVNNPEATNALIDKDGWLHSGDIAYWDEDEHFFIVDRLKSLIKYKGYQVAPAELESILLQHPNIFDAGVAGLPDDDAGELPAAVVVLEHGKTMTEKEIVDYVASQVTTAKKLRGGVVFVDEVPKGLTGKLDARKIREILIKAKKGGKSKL
#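 Purified P. pyralis luciferase (10nM final) with 10uM D-luciferin and 10uM ATP (Km levels) in 50mM Tris acetate pH 7.5, 10mM Mg acetate, 0.01% Tween-20, 0.05% BSA; qHTS 6-point titration, ~60 µM downward; luminescence read.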
# ELG1 DNA repair = qHTS screen for small molecules that inhibit ELG1-dependent DNA repair in human embryonic kidney (HEK293T) cells expressing luciferase-tagged ELG1 | AID 504467, 2011 | HEK293T ELG1-luciferase reporter, luminescence, 16 h; DNA damage induced by 5-fluorouridine | 2.3% of 330,000 active | Potency, µM (titrated, usually from 46.1 µM), without a hit: top-dose activity change, negative = inhibition, actives largely listed as inhibitors; further: on the % scale 0 is the no-effect control and ±100 the full control effect; nearly all actives have a fitted effect of over 55% in size
#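 DMSO vehicle served as the neutral condition. Each well held 2,000 cells given 5-fluorouridine plus compound; after 16 hr at 37 °C/5% CO2, ONE-Glo was added and luciferase measured 30 min later.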
# NPC1 promoter act = qHTS Assay for NPC1 Promoter Activators | Huh7 NPC1 promoter luciferase reporter, 24 h | 2.4% of 320,000 active | Potency, µM (series often up to 9.22 µM), inactives show at the highest dose activation, usual class: activators; further: % of control where 0% means no effect; nearly all actives have a fitted effect of over 60% in size
#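 Luciferase expression driven by the NPC1 promoter was measured in stably transfected Huh7 cells after a 24 h compound incubation, using a luciferase reagent and a luminescence read.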
# SMN2 splice up = qHTS Assay for Enhancers of SMN2 Splice Variant Expression; HEK293 SMN2-luciferase splicing reporter, luminescence, 30-36 h; Potency, µM (series often up to 46.1 µM), for inactives: at the top dose activity change, positive = activation, usual class: activators; 2.8% of 210,000 active; further: % of control where 0% means no effect; nearly all actives have a fitted effect of over 55% in size
#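 HEK293 cells carry an SMN2 minigene-luciferase reporter in which exon 7 inclusion puts luciferase in frame. Cells were seeded at 2000 cells/well, attached for 10-12 hours, then exposed to compounds for 30-36 hours at 37C before ONE-Glo luminescence.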
# An asterisk follows results filed as active; ? = inconclusive; . = no result given; [ ] = remark or other dose. The call rests on the fitted dose curve; in most records, active means well fitted curve in the direction sought with a large enough effect; inconclusive means small, poorly fitted or top-dose-only effect, or another doubt; inactive means no such curve, though single readings can be large; an effect the other way counts as inactive or inconclusive. Potency means the concentration at half of the fitted maximal effect.
SMILES,ELG1 genotoxic,Rab9 prom act,FLuc modulator,ELG1 DNA repair,NPC1 promoter act,SMN2 splice up
O=C(Nc1cccc(O)c1)c1cccc(NC(=O)c2cccs2)c1,-12%,0%,13µM*,15%,15%,.
O=C(NCC1CCCO1)c1ccc(Cl)c(S(=O)(=O)N2CCOCC2)c1 (configuration not stated),-1%,0%,-1%,6%,2%,.
O=C(Nc1nnc(C2CC2)s1)c1cc2ccccc2o1,?,3.5µM*,13µM*,?,2.8µM*,.
O=C(NC(=S)Nc1ccc(Br)cn1)c1cccs1,?,?,3.8µM*,?,?,13µM*
Cc1nnc(SCC(=O)N2CC(=O)Nc3ccccc32)s1,0%,0%,-1%,-8%,0%,-18%
O=C(Nc1ccc2nsnc2c1)C1CC1,-1%,1%,-11%,-21%,-2%,.
CC(C)[C@H](NC(=O)c1ccco1)C(=O)NC12CC3CC(CC(C3)C1)C2,-2%,-4%,-1%,-27%,-5%,6%
N#Cc1nc(-c2ccccc2F)oc1NCc1ccccc1,6%,-8%,-16%,13%,-3%,9%
CC(=O)c1ccc(-c2nc3ccccc3n2C)o1,21µM*,?,21µM*,?,?,11µM*
Cc1ccc(C)c(C(=O)COC(=O)c2cccc(N3C(=O)c4c(C)nc5ccccc5c4C3=O)c2)c1,14%,?,1.5µM*,?,?,-10%
O=C(N/N=C/c1cccnc1)c1ccccc1Br,2%,-2%,-10%,2%,3%,.
COc1ccc(Cn2c(O)c(/C=N/NC(=O)c3cccnc3)c3ccccc3c2=O)cc1,1%,-2%,?,18µM*,-2%,-78%
COc1ccc(-c2noc(-c3ccc(N4CCN(c5ccccc5OC)CC4)c([N+](=O)[O-])c3)n2)cc1,.,.,-15%,.,.,.
C(=N\N=C\c1cccs1)/c1cccs1,6%,2µM*,2.1µM*,?,?,?
CCCS(=O)(=O)N1CC(=O)N(c2cc(C)cc(C)c2)C(C)(C(=O)NC2CCCCCC2)C1 (configuration not stated),.,.,-4%,.,.,.
CC1=C(C(=O)Nc2ccc(C)cc2C)C(CC(C)C)n2nc(SCc3ccccc3C)nc2N1 (configuration not stated),.,.,-1%,.,.,3%
COC(=O)c1ccc(NC(=O)c2ccc(C)cc2)o1,2%,24%,19µM*,?,15%,4%
CCN(CC)S(=O)(=O)c1cccc(NC(=O)CCSc2ccc(Cl)cc2)c1,-7%,-2%,-2%,?,-3%,-33%
O=C(O)c1cc(-c2cccnc2)nc2ccccc12,2%,-1%,-1%,?,-2%,.
Cc1ccc(OCC(=O)NCC(=O)OCc2cc(=O)n3nc(CC(C)C)sc3n2)cc1,.,.,0%,.,.,.
O=C(c1ccccc1)c1ccc2n1CC[C@H]2C(=O)O,.,.,.,.,.,21%[20.6 µM]
COC(=O)Cc1c(C)c2ccc(OC(=O)c3ccco3)cc2oc1=O,4%,1%,17µM*,5%,0%,-4%
O=C(CCNC(=O)c1ccccc1Cl)NCCCSc1ccccc1,0%,-3%,-2%,16%,1%,.
COc1ccccc1CNc1ccc(-c2nc(C(C)C)no2)cc1[N+](=O)[O-],.,.,12µM*,.,.,.
CC(=O)/C=C1/C(=O)Nc2ccccc21,9%,0%,-5%,-2%,-7%,1%
SMILES,ELG1 genotoxic,Rab9 prom act,FLuc modulator,ELG1 DNA repair,NPC1 promoter act,SMN2 splice up
O=C(COc1ccc(Cl)cc1Cl)NC(=O)N1CCOCC1,5%,-5%,21µM*,?,-5%,20%
CC(NC(=O)c1nn(C)c2c1CSc1ccccc1-2)c1ccccc1 (configuration not stated),.,.,5%,.,.,.
N#C/C(=C\c1ccc(O)cc1)C(=O)N1CCCC1,4%,-1%,-12%,?,-3%,.
COc1ccc(-c2nc3nc(C)cc(N4CCN(c5cccc(C(F)(F)F)c5)CC4)n3n2)cc1,.,.,-9%,.,.,-2%
COc1cc(OC)cc(C(=O)OCC(=O)c2cc(C)n(CC3CCCO3)c2C)c1 (configuration not stated),8%,18%,6.7µM*,17%,14%,.
COc1cc(CNC(=O)c2sc3ncccc3c2-n2cccc2)cc(OC)c1OC,.,.,0%,.,.,.
COc1cc(SC)ccc1C(=O)Nc1ncc(C)s1,?,0.45µM*,0.13µM*,?,?,1.3µM*
Cc1ccn2cc(-c3cccc(S(=O)(=O)N4CC(C)OC(C)C4)c3)nc2c1 (configuration not stated),0%,-11%,?,-2%,-2%,.
CN(C(=O)C(C)(C)C)C1c2c(ccc3ccccc23)OCC1CO (configuration not stated),-3%,-5%,4%,-10%,-3%,.
Cc1cc(C)c(NC(=O)C[C@H](CC(=O)O)c2cccc3ccccc23)c(C(=O)N2CCC3(CCCC3)CC2)c1,.,.,.,.,.,-6%
O=C(/C=C/c1ccccc1)NC(=S)NNC(=O)Cc1cccs1,1%,17%,-3%,8%,7%,13µM*
Cc1ccc(C(=O)Nc2nnc(C)s2)cc1,-2%,3.2µM*,12µM*,?,3.5µM*,14µM*
CCC(C)(C)n1nnnc1C(c1cc2cc(C)cc(C)c2[nH]c1=O)N1CCCC1 (configuration not stated),0%,-4%,2%,15µM*,-3%,6%
Cc1nc2cc(NC(=O)NC(C)(C)C)ccc2n1C,9%,13%,?,?,14%,.
COc1ccc(C(=O)/C=C/Sc2nc3ccccc3o2)cc1,9%,-43%,2.4µM*,?,-20%,.
CCSc1nnc(NC(=O)c2cccnc2)s1,?,29%,?,?,?,?
O=C(CSCc1ccccc1F)NCc1ccccc1,?,?,24µM*,?,?,?
COc1cccc(/C=N/Nc2nc3ccccc3n3cnnc23)c1O,14%,-38%,?,8.2µM*,-31%,-93%
O=C(COc1ccc(Br)cc1)Nc1ccc(-c2nnc(-c3ccco3)o2)cc1,13%,2.2µM*,1%,?,4µM*,8.9µM*
CCOc1cc(-c2cc(-c3ccc(N)cc3)nc(N)c2C#N)ccc1O,-1%,9%,-13%,?,1%,13µM*
O=C(NOCc1ccccc1)c1ccc(Cl)cc1Cl,?,0.4µM*,1.3µM*,?,0.56µM*,.
CC(=O)n1cc([C@H]2C=C(C(=O)N3CCN(Cc4ccccc4)CC3)O[C@@H](OCCCCO)C2)c2ccccc21,-5%,0%,5%,-6%,-2%,.
